Consider 71 compounds from PubChem BioAssay AID813 (Sanford-Burnham Center for Chemical Genomics, 2007).

Among all 64,000 compounds or so, fewer than 10 were called active. These entries were drawn from the full list. Unmarked numbers belong to inactive results.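 How the source made its calls: active means activation factor of at least 2 at 20 µM, relative to controls; inactive means the rest.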

This experiment deals with Alkaline phosphatase, tissue-nonspecific isozyme (Homo sapiens) (UniProt P05186). The experiment in a line: stimulation of alkaline phosphatase TNAP activity – biochemical, luminescent, intermediate phosphate acceptor level, primary screen (AID 813). The note with it: purified TNAP, CDP-star luminescence, 100 mM DEA, 30 min; at 20 µM; hits give high values; scale: 0 levamisole-inhibited, 1 vehicle-only enzyme.
Sequence of Alkaline phosphatase, tissue-nonspecific isozyme (Homo sapiens) (P05186 whole entry, looked up): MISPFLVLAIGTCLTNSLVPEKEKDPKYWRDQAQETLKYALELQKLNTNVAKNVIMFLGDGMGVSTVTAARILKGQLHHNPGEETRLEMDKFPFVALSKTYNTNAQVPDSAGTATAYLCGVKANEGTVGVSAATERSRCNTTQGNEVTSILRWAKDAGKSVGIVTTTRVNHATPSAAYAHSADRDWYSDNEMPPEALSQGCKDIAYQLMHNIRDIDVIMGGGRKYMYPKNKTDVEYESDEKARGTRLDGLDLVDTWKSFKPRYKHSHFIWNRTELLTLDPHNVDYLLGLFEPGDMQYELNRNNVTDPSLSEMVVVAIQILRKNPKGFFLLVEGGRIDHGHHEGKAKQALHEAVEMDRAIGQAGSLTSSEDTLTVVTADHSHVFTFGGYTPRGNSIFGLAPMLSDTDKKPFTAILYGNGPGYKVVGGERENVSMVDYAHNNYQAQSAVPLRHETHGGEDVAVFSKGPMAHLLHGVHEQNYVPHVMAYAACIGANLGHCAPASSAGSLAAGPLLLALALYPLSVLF
For the compound `Cc1ccc(C)n1C(Cc1ccccc1)C(=O)O` (stereo unspecified), the activation factor was 0.8.

Consider `O=C(CN1CCN(c2ccc(F)cc2)CC1)Nc1cccc(C(F)(F)F)c1`, for which the activation factor was 0.9.

On to `O=C1CN(C(=O)COC(=O)C2CC(=O)N(Cc3ccco3)C2)c2ccccc2N1` (stereo unspecified), for which the activation factor was 0.9.

With `CC(C)(C)c1csc(NC2=NS(=O)(=O)c3ccccc32)n1`, the activation factor is 0.9.

Consider `NC(=O)C1CCN(C2OC(=O)c3ccccc32)CC1` (stereo unspecified), for which the activation factor is 0.9.

As to `O=C(CSc1nnc(-c2cccs2)n1Cc1ccco1)c1ccc2c(c1)OCO2`, the activation factor was 0.9.

Take `COc1ccc(C2C(C#N)=C(N)Oc3cc(N)ccc32)cc1OC` (stereo unspecified): the activation factor was 1.

For the compound `COc1cc(C(O)c2nc3ccccc3n2C)cc(OC)c1OC` (stereo unspecified), the activation factor is 0.9.

Take `CN(C)Cc1c(O)ccc2occ(C(O)c3ccccc3)c12` (stereo unspecified): the activation factor was 0.9.

Consider `CCSc1ncnc2c(C#N)c3n(c12)CCCCC3`, for which the activation factor was 0.9.

Take `COc1cccc(N(C(=O)c2ccn[nH]2)C2(C(=O)Nc3c(C)cccc3C)CCCCC2)c1`: the activation factor was 2.8 (active).

In the case of `CCCn1c(SCC(N)=O)nnc1C(C)C`, the activation factor was 0.9.

As for `CCC(c1nnnn1Cc1ccco1)N(CCc1ccccc1)Cc1cc2cccc(C)c2[nH]c1=O` (stereo unspecified), the activation factor is 0.9.

Consider `COC(=O)[C@H](Cc1ccccc1)NC(=O)Nc1ccc(S(N)(=O)=O)cc1`, for which the activation factor was 0.9.

For `O=C(OCC(=O)N1CCN(C(=O)c2ccco2)CC1)c1ccccc1Cc1ccccc1`, the activation factor was 1.

As for `C=CCn1c(SCC(=O)NC23CC4CC(CC(C4)C2)C3)nc(O)cc1=O`, the activation factor was 0.9.

As to `COCCCn1c(CCC(=O)O)ccc1-c1ccc(F)cc1`, the activation factor was 0.9.

For `Cc1ccc(-c2noc(CSc3nnc(-c4ccccc4)n3C)n2)cc1`, the activation factor is 1.

As to `O=C(CCCN1C(=O)CCC1=O)Nc1ccc(Cl)c(C(F)(F)F)c1`, the activation factor is 0.9.

With `CCC1=[N+]([O-])C(C)(/C(C)=N\O)N(O)C1(C)C` (stereo unspecified), the activation factor is 1.

In the case of `O=C(Nc1ccon1)c1sc2ccccc2c1Cl`, the activation factor is 1.

Turning to `CC1CN(C(=O)CN2C(=O)NC(C)(c3ccccc3)C2=O)CC(C)O1` (stereo unspecified), the activation factor is 0.9.

Turning to `CCc1c(C)c2c(C)[nH]nc2oc1=O`, the activation factor was 0.8.

With `Fc1cc(F)c2nc(N3CCOCC3)sc2c1`, the activation factor is 0.9.

`COc1ccc2occ(C(=O)c3ccc(N=C(C)N(C)C)cc3)c2c1`: the activation factor is 0.9.

Regarding `Cc1cccc(C2c3c(n(C)c(=O)n(C)c3=O)N=C3c4ccccc4C(=O)C32)c1` (stereo unspecified), the activation factor is 0.8.

`CCn1c(=O)cc(O)c2ccccc21`: the activation factor was 1.

For `Cc1ccc(S(=O)(=O)NCCN2CCOCC2)cc1C`, the activation factor is 1.

`CCc1nc2oc3ccccc3c(=O)c2c(=O)n1Cc1ccc(OC)cc1`: the activation factor is 0.9.

For the compound `CC(C)OCCCNc1nc2c(c(=O)n(Cc3ccccc3F)c(=O)n2C)n1C`, the activation factor was 0.9.

In the case of `Cc1cc2cc(CNC(=O)c3ccc(S(=O)(=O)N4CCOCC4)cc3)ccc2[nH]1`, the activation factor was 1.

Turning to `CCOc1cc(/C=N/O)cc(Br)c1OC`, the activation factor was 0.9.

Regarding `CC12CN(Cc3ccccc3)CC(C)(CN(Cc3ccccc3)C1)C2=NO`, the activation factor was 1.2.

For `COc1ccc(C2C3=C(OC(C)=O)c4ccccc4C3=Nc3c2c(=O)n(C)c(=O)n3C)cc1` (stereo unspecified), the activation factor is 0.8.

Take `COC(=O)c1cc(NC2c3ccccc3C(=O)N2c2ccc(Cl)cn2)cc(C(=O)OC)c1` (stereo unspecified): the activation factor is 0.9.

On to `O=C(CCCOc1ccccc1)Nc1cccc(C(=O)O)c1`, for which the activation factor is 1.

As for `CCOC(=O)c1sc(NC(=O)c2cc(S(=O)(=O)N3CCOCC3)ccc2C)nc1C`, the activation factor is 0.9.

As for `Cc1ccc(O)c(NC(=O)COc2cc(C)ccc2C)c1`, the activation factor is 0.9.

Take `CSc1ccc(S(=O)(=O)NCc2ccc(Cl)cc2)cc1`: the activation factor is 0.8.

In the case of `N=c1c2c3c(sc2ncn1CCCN1CCOCC1)CCCCC3`, the activation factor was 0.9.

For the compound `COc1ccccc1C(=O)Oc1ccc(N2C(=O)CCC2=O)cc1`, the activation factor was 0.9.

Consider `CCCS(=O)(=O)C(=C1Nc2ccccc2N1)S(=O)(=O)CCC`, for which the activation factor is 0.9.

As to `CC(C)c1ccc(NC(=O)NC2CCCCC2)cc1`, the activation factor is 0.9.

As to `Cc1ccc(S(=O)(=O)NC(C)C(=O)Nc2ccccc2C(=O)N2CCCC2)cc1` (stereo unspecified), the activation factor was 0.9.

As to `O=C(CSC1=Nc2ccccc2C2=NC(c3ccccc3)C(=O)N12)NCC1CCCO1` (stereo unspecified), the activation factor was 0.9.

Turning to `O=C(O)c1ccc(COc2c(F)c(F)cc(F)c2F)o1`, the activation factor is 0.8.

Consider `CSc1cccc(NC(=O)C2CCCN2S(=O)(=O)c2ccc3c(c2)CCC(=O)N3)c1` (stereo unspecified), for which the activation factor was 0.9.

Take `CCOC(=O)c1c(N)c(C#N)nn1-c1ccccc1C(=O)OC`: the activation factor was 0.8.

As to `CCOC(=O)N1CCN(C(=O)Cc2ccc(-n3c(=S)[nH]c4ccccc4c3=O)cc2)CC1`, the activation factor is 1.

With `CC(=O)N1CCN(CCN=CC2=C(O)CC(C)(C)CC2=O)CC1`, the activation factor was 0.9.

`CN1CCC2(CC1)NC(=O)NC2=O`: the activation factor was 1.

Turning to `OCCCN1c2ccccc2Nc2nnc(-c3ccccc3)cc21`, the activation factor is 4.3 (active).

In the case of `Cc1cc(C)nc(N2C(=O)CC(Cc3ccccc3)C2=O)n1` (stereo unspecified), the activation factor was 0.9.

As for `Cc1c2cn[nH]c(=O)c2c(C)n1Cc1ccc(F)cc1`, the activation factor is 0.9.

Consider `CN(C)/C=C1/C(=O)Nc2ccccc21`, for which the activation factor is 0.9.

As for `CCCCn1nc(C(=O)N2CCc3ccccc32)c2ccccc2c1=O`, the activation factor is 0.9.

On to `CCOC(=O)C1=C(CNC2CCCCC2)NC(=O)NC1c1cc(C)ccc1C` (stereo unspecified), for which the activation factor is 0.9.

As to `CC/C(=N\O)C(C)(C)/[N+]([O-])=C/c1ccc(Br)cc1`, the activation factor is 0.9.

On to `CCOc1cccc(-n2nnnc2-c2ccc(OC)cc2)c1`, for which the activation factor was 0.8.

In the case of `Cc1cc(C(=O)N2CCN(c3ccccn3)CC2)c(C)o1`, the activation factor is 0.9.

Turning to `CCOC(=O)CNC(=O)c1nn(-c2cccc(OC)c2)c(=O)c2ccccc12`, the activation factor was 0.9.

For `O=C(Cc1c(F)cccc1Cl)N1CCN(C(=O)c2ccco2)CC1`, the activation factor was 0.8.

As for `Cc1cc(Cl)c(S(=O)(=O)Nc2ccc3c(c2)OCCO3)cc1OCC(N)=O`, the activation factor was 0.9.

As to `COc1ccc(S(=O)(=O)N2CCCC(C(=O)N3CCN(C)CC3)C2)cc1C` (stereo unspecified), the activation factor was 1.

`O=C(O)CC(c1ccccc1)n1cnnn1` (stereo unspecified): the activation factor was 1.

Consider `CCOC(=O)c1c(C2CC2)csc1NC(=O)CSCc1c(C)noc1C`, for which the activation factor was 0.9.

Regarding `CC(=O)Nc1ccc(S(=O)(=O)N2CCSCC2)cc1`, the activation factor was 1.

For the compound `CC(=O)N(CC1CCCO1)C1(C(=O)NC2CCCC2)CCCCC1` (stereo unspecified), the activation factor was 1.

`O=C(NC1CCCCC1)c1ccc2c(=O)n(CC3CCCO3)c(=O)[nH]c2c1` (stereo unspecified): the activation factor is 1.

With `Cc1cccc(N2CC(C)Cn3c2nc2c3c(=O)n(CC(=O)OCc3ccccc3)c(=O)n2C)c1` (stereo unspecified), the activation factor was 0.9.

For `CCn1c(=N)n(CC(=O)c2cccc(OC)c2)c2ccccc21`, the activation factor is 1.
